Inconclusive results are not listed. Calls of active or inactive are those of the source. Rule for the calls, unless noted: active = hit-call score of the fitted dose curve at least 0.9, where 1 is the maximum; inconclusive = response in the unintended direction; inactive = score below 0.9.
Experiments:
[1] = target: chicken Estrogen Receptor (ERa), ESR1 (gene 396099) (UniProt P06212); test: ATG_chERa_XSP2: Attagene TRANS-FACTORIAL Multi-Species (XSP2) HepG2 Assay for chicken Estrogen Receptor (ERa) (AID 2283817);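 note: actives raise reporter signal above DMSO so AC50 reflects ER activation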
Summary of the method: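 Transiently transfected HepG2 cells expressing chimeric chicken ERa-GAL4 reporter units, dosed 24 h with 3 nM 6-alpha-fluorotestosterone and 1.5 nM norgestrel present. Reporter mRNA measured by RT-PCR and capillary electrophoresis; gain-of-signal fitted relative to DMSO.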

[2] = tested on: zebrafish Estrogen Receptor (ER2a), gene 317734; test: ATG_zfER2a_XSP2: Attagene TRANS-FACTORIAL Multi-Species (XSP2) HepG2 Assay for zebrafish Estrogen Receptor (ER2a) (AID 2283818);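 note: hits raise reporter mRNA so AC50 reflects activation of zebrafish ER2a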
Summary of the method: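 HepG2 cells transiently transfected with GAL4-UAS reporter units and chimeric zebrafish ER2a-Gal4, exposed 24 h; medium contains 3 nM 6-alpha-fluorotestosterone and 1.5 nM norgestrel. Reporter mRNA quantified by RT-PCR, HpaI digestion, capillary electrophoresis; gain versus DMSO.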

[3] = tested on: frog Estrogen Receptor (ER), gene 398734; test: ATG_frER1_XSP2: Attagene TRANS-FACTORIAL Multi-Species (XSP2) HepG2 Assay for frog Estrogen Receptor (ER) (AID 2283821);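 note: hits raise reporter mRNA above DMSO baseline so potency means agonist or activator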
Protocol: (§1) ATG_XSP2_multi-species_TRANS is a cell-based, multiplexed assay created by modifying the existing Attagene TRANS-FACTORIAL system to include a panel of nuclear receptors from some or all the following species: human (Homo sapiens), mouse (Mus musculus), frog (Xenopus laevis), zebrafish (Danio rerio), chicken (Gallus gallus), and turtle (Chrysemys picta). The ECOTOX-FACTORIAL format uses HepG2, a human liver cell line, with measurements taken at 24 hours after chemical dosing in a 24-well plate. Xsp2 included 3 nM 6-alpha-fluorotestosterone and 1.5 nM norgestrel to stimulate the androgen receptor.ATG_frER1_XSP2 is one of 29 assay components measured or calculated from the ATG_XSP2_multi-species_TRANS assay. It is designed to make measurements of mRNA induction, a form of inducible reporter, as detected with fluorescence intensity signals by Reverse transcription polymerase chain reaction (RT-PCR) and Capillary electrophoresis technology.The assay endpoint ATG_frER1_XSP2 was analyzed in the positive analysis fitting direction relative to DMSO as the negative control and baseline of activity. […] Furthermore, this assay endpoint can be referred to as a primary readout, because this assay has produced multiple assay endpoints where this one serves a reporter gene function. […]

[4] = tested on: zebrafish Estrogen Receptor (ER2b), gene 317733; test: ATG_zfER2b_XSP2: Attagene TRANS-FACTORIAL Multi-Species (XSP2) HepG2 Assay for zebrafish Estrogen Receptor (ER2b) (AID 2283823);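 note: fitted upward as reporter gain over DMSO so potency reflects activation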
Protocol: as §1, with “receptor.ATG_zfER2b_XSP2” for “receptor.ATG_frER1_XSP2”, “ATG_zfER2b_XSP2” for “ATG_frER1_XSP2”

[5] = tested on: frog Estrogen Receptor (ER2), gene 100174814; test: ATG_frER2_XSP2: Attagene TRANS-FACTORIAL Multi-Species (XSP2) HepG2 Assay for frog Estrogen Receptor (ER2) (AID 2283828)
Summary of the method: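 HepG2 cells transiently transfected with multiplexed GAL4-UAS reporter units expressing chimeric frog ER2–Gal4 protein; reporter mRNA measured 24 h after chemical dosing by RT-PCR, fluorescent labeling and capillary electrophoresis. Gain-of-signal fitted relative to DMSO baseline.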

[6] = target: Peroxisome proliferator-activated receptor gamma (Homo sapiens) (UniProt P37231); test: ATG_hPPARg_XSP2: Attagene TRANS-FACTORIAL Multi-Species (XSP2) HepG2 Assay for human Peroxisome Proliferator-activated Receptor gamma (PPARg) (AID 2283829);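 note: actives raise reporter mRNA above DMSO so AC50 reflects PPARg activation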
Summary of the method: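 Human HepG2 cells carried transiently transfected Gal4 reporter units and were treated with chemical for 24 h alongside androgen-receptor stimulants (3 nM 6-alpha-fluorotestosterone, 1.5 nM norgestrel). Reporter transcripts were detected by RT-PCR with capillary electrophoresis, analysed in the positive direction against DMSO.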

[7] = target: Nuclear receptor subfamily 1 group I member 2 (Mus musculus) (UniProt O54915); test: ATG_mPXR_XSP2: Attagene TRANS-FACTORIAL Multi-Species (XSP1) HepG2 Assay for mouse Pregnane X Receptor (PXR) (AID 2283831)
Summary of the method: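 Fluorescence signals from capillary electrophoresis of RT-PCR-amplified reporter mRNA give the readout, gain-of-signal versus DMSO. Transfected HepG2 cells, 24 h dosing, medium contained 3 nM 6-alpha-fluorotestosterone and 1.5 nM norgestrel.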

[8] = target: zebrafish Thyroid Hormone Receptor alpha (TRa), thraa (gene 30670) (UniProt Q98867); test: ATG_zfTRa_XSP2: Attagene TRANS-FACTORIAL Multi-Species (XSP1) HepG2 Assay for zebrafish Thyroid Hormone Receptor alpha (TRa) (AID 2283832);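 note: actives raise zebrafish TRa-Gal4 reporter transcript above DMSO baseline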
Summary of the method: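 Chimeric receptor-Gal4 activity was assessed in transfected human liver HepG2 cells 24 h after dosing, using reporter transcript levels detected by RT-PCR and capillary electrophoresis. DMSO served as baseline.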

[9] = tested on: turtle Thyroid Hormone Receptor, alpha (TRa), gene 101949057; test: ATG_trTRa_XSP2: Attagene TRANS-FACTORIAL Multi-Species (XSP1) HepG2 Assay for turtle Thyroid Hormone Receptor, alpha (TRa) (AID 2283834);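 note: hits raise reporter mRNA over the DMSO baseline so AC50 marks activators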
Protocol: as §1, with “receptor.ATG_trTRa_XSP2” for “receptor.ATG_frER1_XSP2”, “ATG_trTRa_XSP2” for “ATG_frER1_XSP2”

[10] = ATG_M_61_XSP2: Attagene TRANS-FACTORIAL Multi-Species (XSP2) HepG2 Assay for M61 Transcription Factor (Internal Marker) (AID 2283835; active = hit-call score of the fitted dose curve at least 0.9, where 1 is the maximum; inactive = score below 0.9;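 note: active means a rise in signal above the DMSO baseline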)
Summary of the method: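 HepG2 cells transiently transfected with multiple GAL4-UAS reporter units; reporter mRNA measured 24 h after dosing by RT-PCR, fluorescent labelling and capillary electrophoresis. Medium contained 3 nM 6-alpha-fluorotestosterone and 1.5 nM norgestrel; internal marker, DMSO baseline.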

Measured: AC50

Peroxisome proliferator-activated receptor gamma (Homo sapiens), sequence (P37231 whole entry, looked up, the tested form may be a part): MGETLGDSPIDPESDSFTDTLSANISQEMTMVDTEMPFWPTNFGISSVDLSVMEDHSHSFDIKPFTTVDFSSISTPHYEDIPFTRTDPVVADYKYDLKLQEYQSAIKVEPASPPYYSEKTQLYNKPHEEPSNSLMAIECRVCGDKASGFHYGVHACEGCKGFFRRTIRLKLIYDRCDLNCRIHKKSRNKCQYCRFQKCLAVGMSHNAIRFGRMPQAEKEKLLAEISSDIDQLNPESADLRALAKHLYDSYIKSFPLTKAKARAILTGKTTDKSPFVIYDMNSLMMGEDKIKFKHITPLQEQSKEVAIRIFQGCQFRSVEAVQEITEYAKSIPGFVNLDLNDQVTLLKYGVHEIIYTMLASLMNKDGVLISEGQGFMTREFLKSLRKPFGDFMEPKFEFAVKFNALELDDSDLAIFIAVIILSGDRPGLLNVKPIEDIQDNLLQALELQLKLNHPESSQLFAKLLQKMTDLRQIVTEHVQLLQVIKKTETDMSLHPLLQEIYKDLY
Nuclear receptor subfamily 1 group I member 2 (Mus musculus), sequence (O54915 whole entry, looked up): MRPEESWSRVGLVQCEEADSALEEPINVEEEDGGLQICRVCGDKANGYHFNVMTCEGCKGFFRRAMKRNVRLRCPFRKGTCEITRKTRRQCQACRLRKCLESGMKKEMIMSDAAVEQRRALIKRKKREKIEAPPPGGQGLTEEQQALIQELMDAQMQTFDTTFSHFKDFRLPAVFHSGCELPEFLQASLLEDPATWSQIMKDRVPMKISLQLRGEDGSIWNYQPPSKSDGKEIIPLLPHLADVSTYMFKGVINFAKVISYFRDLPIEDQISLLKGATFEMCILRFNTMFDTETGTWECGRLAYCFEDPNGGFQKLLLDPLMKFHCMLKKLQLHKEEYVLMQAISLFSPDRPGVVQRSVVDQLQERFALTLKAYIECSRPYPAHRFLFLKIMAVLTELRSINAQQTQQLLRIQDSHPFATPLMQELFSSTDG
chicken Estrogen Receptor (ERa), ESR1 (gene 396099), sequence (P06212 whole entry, looked up, the tested form may be a part): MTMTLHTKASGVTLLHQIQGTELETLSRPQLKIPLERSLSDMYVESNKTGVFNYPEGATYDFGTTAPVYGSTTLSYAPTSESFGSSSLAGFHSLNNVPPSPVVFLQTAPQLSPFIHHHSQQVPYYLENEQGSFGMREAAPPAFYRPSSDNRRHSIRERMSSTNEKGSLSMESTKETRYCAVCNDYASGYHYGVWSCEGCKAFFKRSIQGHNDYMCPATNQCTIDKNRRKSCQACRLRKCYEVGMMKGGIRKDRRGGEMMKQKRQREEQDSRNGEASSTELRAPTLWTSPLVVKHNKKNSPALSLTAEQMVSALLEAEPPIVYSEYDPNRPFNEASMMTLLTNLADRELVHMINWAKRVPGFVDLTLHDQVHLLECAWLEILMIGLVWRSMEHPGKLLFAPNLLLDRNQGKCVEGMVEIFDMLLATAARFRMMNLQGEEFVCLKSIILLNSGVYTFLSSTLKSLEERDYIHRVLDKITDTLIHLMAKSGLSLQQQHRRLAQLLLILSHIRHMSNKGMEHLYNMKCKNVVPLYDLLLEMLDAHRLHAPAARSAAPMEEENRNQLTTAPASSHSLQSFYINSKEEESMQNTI
zebrafish Thyroid Hormone Receptor alpha (TRa), thraa (gene 30670), sequence (Q98867 whole entry, looked up, the tested form may be a part): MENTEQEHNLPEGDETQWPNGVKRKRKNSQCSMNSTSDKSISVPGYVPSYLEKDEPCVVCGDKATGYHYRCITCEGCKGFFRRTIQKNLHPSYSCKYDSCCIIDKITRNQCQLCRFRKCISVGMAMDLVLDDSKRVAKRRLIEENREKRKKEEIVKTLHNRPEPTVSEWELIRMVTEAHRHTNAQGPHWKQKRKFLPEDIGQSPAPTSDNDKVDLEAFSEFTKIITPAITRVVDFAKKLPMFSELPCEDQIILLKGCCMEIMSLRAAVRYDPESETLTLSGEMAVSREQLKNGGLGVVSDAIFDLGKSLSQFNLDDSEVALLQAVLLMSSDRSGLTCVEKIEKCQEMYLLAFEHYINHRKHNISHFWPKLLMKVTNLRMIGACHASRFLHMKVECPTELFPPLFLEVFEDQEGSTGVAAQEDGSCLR

C[C@]12CC[C@@H]3c4ccc(O)cc4CC[C@H]3[C@@H]1C[C@@H](O)[C@@H]2O
inactive: [3] | [5] | [6] | [7] | [8] | [9] | [10]
active: [1] 72.5 nM | [2] 100 nM | [4] 30.8 nM
